Reference: PubChem BioAssay (EPA / NIEHS)
Calls of active or inactive are those of the source. Rule for the calls: active = hit-call score of the fitted dose curve at least 0.9, where 1 is the maximum; inactive = score below 0.9.

The compounds below were run on Vascular cell adhesion molecule 1 (VCAM1), VCAM1 (gene 7412) (assay: BSK_BF4T_VCAM1: BioMAP Diversity Plus: BF4T Assay for Vascular cell adhesion molecule 1 (VCAM1) Biomarker Activity (AID 2284249)). Settings: primary human bronchial epithelial cells with fibroblasts.
Procedure: BSK_BF4T is a cell-based, multiplexed-readout assay that uses bronchial epithelial cells and dermal fibroblasts, a human vascular primary cell, with measurements taken at 24 hours after chemical dosing in a microplate: 96-well plate.BSK_BF4T_VCAM1 is an assay component measured in the BSK_BF4T assay. It measures VCAM-1 antibody related to regulation of gene expression using ELISA technology.Data from the assay component BSK_BF4T_VCAM1 was analyzed at the endpoint, BSK_BF4T_VCAM1, in the positive analysis fitting direction relative to DMSO as the negative control and baseline of activity. Using a type of binding reporter, gain or loss-of-signal activity can be used to understand protein changes. To generalize the intended target to other relatable targets, this assay endpoint is annotated to the 'cell adhesion molecules' intended target family, where the subfamily is 'Immunoglobulin CAM'.
The levels of cell surface (or secreted, indicated by the prefix "s") biomarker endpoints were measured by ELISA. Overt cytotoxicity to cells in confluent adherent cultures (all systems other than the BT system) was assessed by measuring total protein levels using sulforhodamine B (SRB) staining in parallel cultures at the time of biomarker measurements, indicated as SRB endpoints. For proliferation assays for adherent cell types, individual cell types are cultured at sub-confluence and relative cell numbers quantified by SRB staining at time points optimized for each system (48 h: 3C and CASM3C systems; 72 h: BT and HDF3CGF systems; 96 h: SAg system). SRB was performed by staining cells with 0.1% SRB after fixation with 10% TCA and reading wells at 560 nm.Viability and proliferation of PBMC (T cells) was quantified by Alamar Blue reduction for the SAg and BT systems. For PBMC viability (referred to as PBMC Cytotoxicity within the assay endpoint names), cells were plated (75,000/well in a 96-well plate) and then chemical samples added for 1 h before addition of activators, SEB and TSST-1 (20 ng/mL final concentration each). Cells were incubated for 90 h. Then, Alamar Blue (20 uL/well) (Invitrogen, Cat DAL1100) was added for 6 h, and the plates were read with a fluorescence microplate reader at 546/580 nm (excitation/emission). For PBMC proliferation, cells were plated and activated as above but incubated for only 16 h prior to addition of Alamar Blue. Plates were read after 6 h.

Compound | outcome
C[Si](C)(C)C(F)(F)C(F)(F)C(F)(F)F | inactive
FC(F)=C(F)C(F)(F)C(F)(F)C(F)(F)C(F)(F)C(F)(F)C(F)(F)F | inactive
OCCC(F)(F)C(F)(F)C(F)(F)C(F)(F)F | inactive
O=C(Cl)C(F)(F)C(F)(F)C(F)(F)C(=O)Cl | inactive
O=S(=O)(O)CCC(F)(F)C(F)(F)C(F)(F)C(F)(F)C(F)(F)C(F)(F)F | inactive
FC(F)(F)C(F)(F)C(F)(F)C(F)(F)C(F)(F)C(F)(F)I | inactive
NCC(F)(F)C(F)(F)C(F)(F)C(F)(F)F | inactive
OC(O)(C(F)C(O)(O)C(F)(F)F)C(F)(F)F | inactive
FC(F)(F)COC(OCC(F)(F)F)OCC(F)(F)F | inactive
FC(F)C(F)(F)COCC1CO1 (stereo not given) | inactive
